Test results reported in PubChem BioAssay AID540276 (National Center for Advancing Translational Sciences (NCATS), 2011).
Several values for one entry are separate records, joined by “and”; a condition that tells them apart may be missing. Identical values can stand only once. The whole screen tested about 300,000 compounds, of which about 5,400 (1.8%) were called active. Inconclusive results (about 28%) are left out. Calls follow the shape of the full dose curve; tested in HEK293 cells. The entries come from a sample that favours actives as a whole. Where a call stands in place of a potency, no number is given.

Assay: qHTS for inhibitors of binding or entry into cells for Marburg Virus
Details: Marburg virus pseudotyped entry inhibition, cell reporter; series mostly up to 37.8 µM
Potency is read from the fitted curve at half-maximal effect.

SMILES | Potency
O=C(/C=C/c1ccccc1)c1ccccc1O | inactive
CCOC(=O)CN(C)Cc1c[nH]c2ccccc12 | inactive
O=C(Nc1ccc(S(=O)(=O)N2CCOCC2)cc1)C1CCN(S(=O)(=O)c2ccc(Cl)cc2)CC1 | inactive
O=S(=O)(Nc1ccc2nc(N3CCOCC3)sc2c1)c1ccccc1 | inactive
COc1ccc2nc(Nc3nc4cc5c(cc4s3)OCCO5)sc2c1 | inactive
O=C(CCNS(=O)(=O)c1ccccc1)NCCCc1ccccc1 | inactive
C1CCC2=C(C1)CN1CCCC1=N2 | inactive
O=C(COc1ccccc1F)NNC(=O)c1ccc(N2CCCCC2)c([N+](=O)[O-])c1 | inactive
CN(Cc1ccc(F)cc1)C(=O)CN1C(=O)c2ccccc2S1(=O)=O | inactive
CC(OC(=O)c1ccc(Cl)cc1O)C(=O)NCCC1=CCCCC1 (stereo unspecified) | inactive
Cc1ccc(NC(=O)c2cc(-c3ccc(C)o3)nc3ccccc23)nc1 | inactive
COc1cc(/C=N/NC(=O)Nc2ccccc2)ccc1OCCOc1ccccc1C | 2.31 µM (active)
Cc1ccc(CN(C(=O)c2sc3ccccc3c2Cl)C2CCS(=O)(=O)C2)cc1 (stereo unspecified) | inactive
CCOc1ccc(C(=O)Nc2c3c(nn2-c2ccccc2)CS(=O)(=O)C3)cc1 | inactive
COc1ccc(S(=O)(=O)N2CCC(C(=O)NCc3ccco3)CC2)cc1C | inactive
O=C(Nc1ccccc1)c1ccc(NC(=O)c2cccs2)cc1 | inactive
CC(=O)N1CCOc2ccc(S(=O)(=O)N3CCC(C(=O)Nc4ccccc4F)CC3)cc21 | inactive
COc1ccc(OC[C@H]2CN3[C@@H](CC[C@@H](C)[C@@H]3c3ccc(Br)cc3)C(=O)O2)cc1 | inactive
CCCC(=O)Nc1ccc(C(=O)N/N=C/c2ccc[nH]2)cc1 | 7.08 µM (active)
CC(C)c1ccc2c(c1)c(SC(C)(C)C)c(CC(C)(C)C(=O)O)n2Cc1ccc(Cl)cc1 | 11.2 µM (active) and 6.51 µM (active)
O=C(NCC(=O)N1CCN(c2ccccc2F)CC1)c1cccs1 | inactive
Cc1cccc(CN2CCC(n3nccc3NC(=O)c3ccccc3C)CC2)n1 | inactive
Cc1cccc(C=CC(=O)c2ccc(Cl)cc2)c1 | inactive
Fc1ccc2[nH]c3c(N4CCSCC4)ncnc3c2c1 | 10 µM (active)
CCc1c(C)sc(NC(=O)/C=C/c2ccc3c(c2)OCO3)c1C(=O)OC | inactive
CN(C)c1ccc(CNC2C3CC4CC(C3)CC2C4)cc1 (stereo unspecified) | 14.6 µM (active)

SMILES | Potency
Cc1cc(N2CCN(S(=O)(=O)c3ccc(C)c(C)c3)CC2)c2ccccc2n1 | 16.4 µM (active)
Cc1c(Cl)c([N+](=O)[O-])nn1CC(=O)NCCCN1CCOCC1 | inactive
CCCCCCC(O)(CCN1CCCCC1)c1ccccc1 (stereo unspecified) | 12.6 µM (active)
N#CC1(Nc2ccc(-c3ccc(Cl)cc3)cc2)CCCC1 | inactive
Cc1ccc(C)c(NC(=O)C2Cc3ccccc3CN2C(=O)OCc2ccccc2)c1 (stereo unspecified) | 2.51 µM (active)
O=[N+]([O-])c1cc2ccccc2nc1-c1ccccc1 | inactive
O=C(c1ccc2c(c1)N(Cc1ccc(Cl)cc1)C(=O)c1ccccc1S2(=O)=O)N1CCCCC1 | inactive
CC1CCCCC1NC(=O)c1cn(C)c2ccc(S(=O)(=O)N3CCOCC3)cc2c1=O (stereo unspecified) | inactive
Cc1ccccc1-n1cc(CNC(=O)C2CCC(=O)N(C3CC3)C2)cn1 (stereo unspecified) | inactive
COC(=O)CC(CC(=O)OC)n1cccc1 | inactive
O=C(c1ccc2c(c1)N(Cc1ccc(F)cc1)C(=O)c1ccccc1S2(=O)=O)N1CCN(c2ccccn2)CC1 | 5.01 µM (active) and 3.16 µM (active)
COc1ccc2[nH]c(=O)c(CN(Cc3cccnc3)S(=O)(=O)c3ccccc3F)cc2c1 | 2.82 µM (active)
Cc1ccc(C)c(NC(=O)C2CCCN2C(=O)OC(C)(C)C)c1 (stereo unspecified) | inactive
Cc1ccc(S(=O)(=O)N(C)C)cc1NC(=O)C1Cc2ccccc2CN1C(=O)c1ccco1 (stereo unspecified) | inactive
COc1ccc(NC(=O)NC(C)c2c(-n3cccc3)sc(C)c2C)cc1OC (stereo unspecified) | inactive
COc1cccc2c1C(=O)c1c(O)c3c(c(O)c1C2=O)CC(O)(C(C)=NNC(=O)c1ccc(Cl)c(Cl)c1)CC3OC1CC(N)C(O)C(C)O1 (stereo unspecified) | 0.447 µM (active)
N#CC1=C(SCc2ccc(C#N)cc2)N=C(N)C(c2nc(-c3ccccc3)cs2)C12CCCCC2 (stereo unspecified) | 7.08 µM (active)
CC1CC(C)CN(CCC(=O)Nc2ccc3c(c2)CCC3)C1 (stereo unspecified) | 7.3 µM (active)
Cc1ccc(OCc2cc(C(=O)N(C)CCn3ccnc3C)no2)cc1C | inactive
Cc1ccc(Nc2cc(C)nc3c(C)ccc([N+](=O)[O-])c23)cc1 | 11.2 µM (active)
O=C(O)c1ccc(Cn2c(=S)[nH]c3cc(Cl)ccc3c2=O)cc1 | inactive
CC(C)Nc1nnc(SC(C)C(=O)N(C)C2CCCCC2)s1 (stereo unspecified) | inactive
O=C(c1cccnc1)N(Cc1ccccc1)C(=O)c1cccnc1 | inactive
CCOc1ccc(NC(=O)c2cn(C3CCCCC3)c(=O)c3c2c2ccccc2n3C)cc1 | inactive
CCN1CCN(c2nc(Nc3cccc(F)c3)nc(N)c2[N+](=O)[O-])CC1 | 12.6 µM (active)
O=C(Nc1ccc(-n2cccn2)cc1)C1CCN(Cc2ccsc2)CC1 | inactive

SMILES | Potency
O=C1NCC(c2ccccc2)(c2ccccc2)C(=O)N1 | inactive
CC(=NNC(=O)c1ccc2nc[nH]c2c1)c1ccc(Br)cc1 | inactive
CCOc1ccc(CCNC(=O)CSc2cc(=O)n(C)c3ccc(Cl)cc23)cc1OCC | inactive
CCn1cc(C(=O)O)c(=O)c2c1N=C(C)CC2 | inactive
COc1cc2c(cc1OC)/C(=C/C(=O)c1ccc(NC(C)=O)cc1)NCC2 | inactive
CN(Cc1ccccc1Cl)C(=O)C1CCC(=O)N(CCc2cccc(F)c2)C1 (stereo unspecified) | inactive
CC(=O)OC[C@H]1O[C@H](C/C=N/OC[C@@H](O)COCc2ccco2)C=C[C@@H]1OC(C)=O | inactive
COc1ccccc1C(=O)NCCC(=O)NC(C)CCc1ccccc1 (stereo unspecified) | inactive
Cc1ccccc1N1CCN(C(=O)c2cccnc2)CC1 | inactive
O=C(CN1CCN(c2ccccn2)CC1)Nc1ccc(Br)cc1 | inactive
CCOc1ccc(NC(=O)CSc2c3c(nc4ccccc24)CCCC3)cc1 | inactive
CCN(CC)c1ccc(/C=N/Nc2nc(C)cc(C)n2)c(O)c1 | 6.51 µM (active)
CCOc1ccc(CCNC(=O)COC(=O)C2CCN(S(=O)(=O)c3ccccc3)CC2)cc1OCC | inactive
COc1cccc(NC(=O)C[C@H]2SC(=Nc3ccccc3)NC2=O)c1 | inactive
Cc1cc(NC(=O)CSc2nnnn2-c2ccc(F)cc2)no1 | inactive
Cc1ccc(NC(=O)CCN2CCc3ccccc3C2)cc1 | inactive
CC(=O)OC(C(=O)NC1CCCCC1)c1ccccc1 (stereo unspecified) | inactive
COCCOC(=O)C1=C(C)NC(=O)CC1c1cc2c(cc1Br)OCO2 (stereo unspecified) | inactive
COc1ccccc1C(=O)N(C1=NC(C)CS1)c1ccc(Cl)cc1 (stereo unspecified) | inactive
O=C(N/N=C/c1ccoc1)c1ccc(Cl)cc1Cl | inactive
CCOc1ccc(CCNC(=O)COC(=O)c2ccc(F)c(S(=O)(=O)N3CCOCC3)c2)cc1OCC | inactive
CC(C)Oc1ccc(Oc2ccc(C(F)(F)F)cn2)cc1 | inactive
COc1cccc(/C=N/Nc2ccc(S(=O)(=O)Nc3ccccc3C(=O)O)cc2[N+](=O)[O-])c1O | inactive
COCCC(=O)N1CCC(Oc2ccc(C(=O)NCc3ccon3)cc2)CC1 | inactive
COc1ccccc1N1CCC(N2CCN(CC(C)(C)C)C(CCO)C2)CC1 (stereo unspecified) | inactive
OC(COCCC12CC3CC(CC(C3)C1)C2)CN1CCCCC1 (stereo unspecified) | 2.91 µM (active)

SMILES | Potency
CC12CCC(=O)N1C(C(=O)NCCN1C(=O)S/C(=C\c3ccccc3F)C1=O)CS2 (stereo unspecified) | inactive
Cc1cc(O)ccc1-c1cnc2ccccc2n1 | inactive
CCS(=O)(=O)Nc1ccc(C2=NN(S(=O)(=O)c3ccc(F)cc3)C(c3ccco3)C2)cc1 (stereo unspecified) | 18.3 µM (active)
NC(CSC1(c2ccccc2)c2ccccc2-c2ccccc21)C(=O)O (stereo unspecified) | inactive
O=C(/C=C/c1ccc2c(c1)OCO2)NCc1ccc(F)cc1 | inactive
CC(=O)c1cc2c(cc1NC(=O)Cn1nc(-c3ccc(F)cc3)ccc1=O)OCO2 | 10 µM (active)
Cc1nn(-c2ccc(F)cc2)c(Cl)c1/C=C(/CCC(=O)O)c1nc2ccccc2s1 | inactive
COc1ccc(C(O)(C2CCCCC2)C(CN2CCCC2)c2ccccc2)cc1 (stereo unspecified) | 8.91 µM (active)
CCN1/C(=C/c2ccc3ccc(C)cc3[n+]2CC)Sc2ccccc21 | 5.01 µM (active)
CC(=O)Nc1ccc(C(=O)/C=C/c2ccc[nH]2)cc1 | inactive
COc1ccccc1NS(=O)(=O)c1ccc(C(=O)N2CCN(c3ccccc3O)CC2)cc1 | inactive
CCOC(=O)c1ccc(NC(=O)c2cccnc2)cc1 | inactive
CCOc1ccc(NC(=O)CN2CCN(CC(=O)Nc3ccc(OC)cc3)CC2)cc1 | inactive
COc1ccc(-c2ccc(Nc3ccc(S(=O)(=O)N4CCCC4)cc3)nn2)cc1OC | 14.6 µM (active)
COCCCNC(=O)[C@@H](C#N)c1nc2ccccc2nc1N1CCN(Cc2ccccc2)CC1 | inactive
Cc1cc(OCC(=O)NCC(O)c2ccccc2)c2c(C)c(C)c(=O)oc2c1 (stereo unspecified) | inactive
O=C1CC(c2ccccc2)C(c2ccccc2)=NN1 (stereo unspecified) | inactive
C=CCOc1ccc(C(=O)Nc2ccccc2C(=O)N2CCCC2)cc1 | inactive
COc1ccc(CC(=O)NC(C)c2ccc(Cl)c(Cl)c2)cc1S(=O)(=O)N1CCOCC1 (stereo unspecified) | inactive
CCOc1ccc(-n2c(O)c(/C=N/Nc3nnc(C)c(=O)[nH]3)c3ccccc3c2=O)cc1 | inactive
COc1cccc(NC(=O)CN(C)S(=O)(=O)c2ccc(C)cc2)c1 | inactive
COc1cccc(NC(=O)CCc2nnc3ccc(N4CCC(C)CC4)nn23)c1 | inactive
COC(=O)c1ccc(COc2ccc(/C=N/NC(=O)C(=O)Nc3ccc(OC)cc3)cc2OC)o1 | inactive
